Assay outcomes from PubChem.
Cycloheximide cs – Cycloheximide Counterscreen for Small Molecule Inhibitors of Shiga Toxin; AID 2314, 2010; 300,000 compounds, 12% hits; cell reporter, cycloheximide protein synthesis inhibition counterscreen; max response, %; in the data active = max response mostly above about 13%, no sharp cut-off; inactive = mostly below about 14%; also: read at 38.3 µM for the half of the compounds with a filed dose; 0% is about no effect
Marburg entry inh – qHTS for inhibitors of binding or entry into cells for Marburg Virus | Marburg virus pseudotyped entry inhibition, cell reporter | Potency, µM (highest dose often 37.8 µM), inactives show at the highest dose activity change, negative = inhibition, usual class: inhibitors | 300,000 compounds, 1.8% hits; calls by dose curve; tested in HEK293 cells; also: potency is read from the fitted curve at half-maximal effect; % is scaled to controls: 0 for no effect and ±100 for the full control effect
Lassa entry inh – qHTS for Inhibitors of binding or entry into cells for Lassa Virus. Lassa virus pseudotype entry inhibition, cell reporter. Potency, µM (highest dose often 37.9 µM), inactives show top-dose activity change, negative = inhibition, hits mostly inhibitors. 300,000 compounds, 1.2% hits; calls by dose curve; tested in HEK293 cells; also: potency is read from the fitted curve at half-maximal effect; % is scaled to controls: 0 for no effect and ±100 for the full control effect; nearly all actives have a fitted effect of over 50% in size
Shiga inhibitor – A qHTS for Small Molecule Inhibitors of Shiga Toxin; Vero cells, Shiga toxin protein synthesis inhibition reporter; inhibition, % at 38.7 µM; 290,000 compounds, 9.2% hits; AID 2315, 2010; in the data active = inhibition mostly above about 28%, no sharp cut-off; inactive = mostly below about 43%; also: 0% is about no effect
* hit, by the source's call; u = inconclusive; x = no result given; + = active, no number; ! = not confirmed by another sample; [ ] = another dose, or the depositor's remark. Rows were chosen to be rich in hits. Some 12% of all compounds tested hit in one or more screens of this group.

SMILES | Cycloheximide cs | Marburg entry inh | Lassa entry inh | Shiga inhibitor
CC(C)c1nnc(NC(=O)c2nc(S(=O)(=O)Cc3ccccc3F)ncc2Cl)s1 | 56.5* | x | x | 105.7*
COc1ccc(-c2nc(-c3ccc(O)cc3O)cs2)cc1OC | 29.9* | u | u | 54.8*
COc1ccnc(Oc2cc(Cl)cc(Cl)c2)c1C#N | 1.5 | 14.8%[46.1 µM] | -1.1%[46.1 µM] | -13.8
O=S(=O)(c1ccccc1)c1nc(-c2cccs2)oc1SCc1ccccc1F | x | 5.5%[46.1 µM] | 17.0%[46.1 µM] | x
COc1cc(OC)cc(C(=O)N[C@H](C(=O)Nc2c(C)n(C)n(-c3ccccc3)c2=O)C(C)C)c1 | x | 13.2% | 11.2% | x
CN(Cc1ccccc1C#N)S(=O)(=O)c1cccs1 | 7.3 | 2.2%[46.1 µM] | 24.1% | 34.4
Cc1ccc(-c2cn(-c3ccccc3)c(SCC(N)=O)n2)cc1C | 36.9* | -6.3% | -0.8% | 43.1*
O=C(CSc1ccccn1)c1ccc(F)cc1 | 34.3* | 1.3% | 17.5% | 58.3*
COCCN(C(=O)C1CCN(C(=O)c2ccccc2C)CC1)c1c(N)n(CC(C)C)c(=O)[nH]c1=O | x | 6.2% | 4.2% | x
Cc1ccccc1C(=O)NCC(=O)OC(C)C(=O)Nc1cccc(S(=O)(=O)N2CCOCC2)c1 (stereo not given) | x | u | -0.5%[46.1 µM] | x
COCCCNC(=O)c1c(NC(=O)c2cccs2)sc2c1CCCC2 | -4.4 | -1.8% | -3.0% | -9.3
CCCn1c(SCC(=O)NC2CCCCC2)nnc1-c1ccco1 | -6.2 | 11.7%[46.1 µM] | -13.2% | -3.9
Cc1oc2cc3oc(=O)c(CCC(=O)NCCc4ccccc4F)c(C)c3cc2c1C | x | 5.2%[46.1 µM] | 26.6%[46.1 µM] | x
CCOc1ccc(CCNC(=O)CN(C)S(=O)(=O)c2cccs2)cc1OCC | x | u | 0.5% | x
COc1ccc(NC(=O)c2ccc(C)o2)c([N+](=O)[O-])c1 | 22.3* | 0.5% | 6.2% | 39.5
COc1ccc(OC)c(-c2csc(CCn3nc(C)cc3C)n2)c1 | 3.3 | x | x | -5.9
CCN(CC)CCN(C(=O)C1CCCCC1)c1nc2cc3c(cc2s1)OCO3 | -2.3 | x | x | -13.3
CC1CCN(S(=O)(=O)c2ccc(N3CCCCS3(=O)=O)cc2)CC1 | x | x | -5.1%[46.1 µM] | x
O=C(CCC(=O)Nc1ccccc1)N/N=C/C=C/c1ccccc1 | 10.0* | u | 5.4% | 9.0
Cc1cccc2cc(-c3ccccc3)c(-c3ccccc3)c[n+]12 | -1.3 | u | 11.2µM* | 15.7
CCC1(c2ccccc2)NC(=O)NC1=O (stereo not given) | 10.0 | x | x | -7.6
Cc1cccc(C)c1NC(=O)CN(C1CCCCC1)S(C)(=O)=O | 1.7 | -5.4% | -11.8% | -9.0
COc1ccnc(Oc2ccc(C)cc2C)c1C#N | 18.2* | 5.6% | 14.7% | 11.0
O=S(=O)(Nc1ccncc1)c1ccc(Cl)c(Cl)c1 | 17.6* | 2.1% | 6.6% | x
Cc1ccc(-c2cc(-c3ccc(C)cc3)[n+](C)o2)cc1 | -2.8 | 3.55µM* | 11.6µM* | -1.4
SMILES | Cycloheximide cs | Marburg entry inh | Lassa entry inh | Shiga inhibitor
CC(C)c1ccc(-n2c(O)c(/C=N/NC(=O)c3ccccc3O)c(=O)[nH]c2=S)cc1 | 32.6* | -1.1%[46.1 µM] | -17.7%[46.1 µM] | 47.6*
CC(C)OC(=O)[C@@H]1CC[C@H](C)[C@@H](CCC[C@@H]2CC=C[C@H](CC#N)O2)O1 | x | -26.4%[14.2 µM] | x | x
COc1cc(NC(=O)Cn2ccn(Cc3ccccc3OC)c(=O)c2=O)cc(OC)c1 | x | x | -16.6%[46.1 µM] | x
CNCC(N)C(=O)O (stereo not given) | -3.8 | x | x | -9.9
Cn1c2ccccc2c2cc(/C=N/NC(=O)c3ccc(O)cc3O)ccc21 | 31.6* | x | x | 72.4*
O=C(N/N=C/c1c(O)n(CCc2ccccc2)c(=O)[nH]c1=O)c1ccccc1 | 29.6* | 17.4% | 11.9% | 30.9*
COc1ccc(CNC(=O)CN(C(=O)c2csnn2)c2cccc(C(C)=O)c2)cc1 | -3.2 | 5.7%[46.1 µM] | 7.7% | -2.7
N#CCCS(=O)(=O)c1nnnn1-c1ccccc1 | 18.9* | -3.7% | x | 6.0
Cc1ccc(-n2c(-c3ccc(Br)cc3)c[n+]3c2CCc2ccc4cccnc4c2-3)cc1 | -8.1 | 2.31µM*! | 6.51µM* | -39.0
O=C(Cc1ccc(Cl)c(Cl)c1)OCCN1CCCC1 | x | 21.0% | x | x
Cc1ccccc1C(=O)NC(CC(C)C)C(=O)OCC(=O)c1c(N)n(C)c(=O)n(C)c1=O (stereo not given) | -1.4 | 28.9%[14.2 µM] | 5.9% | -2.3
Cc1ccccc1NC(=O)c1c2c(nc3ccccc13)CCC2 | -4.2 | 10.4%[46.1 µM] | 15.0% | -10.2
CC(=O)Nc1c(O)nc(SCC(=O)Nc2ccc(C(C)=O)cc2)[nH]c1=O | 47.5* | 19.2% | u | 133.6*
COc1cc2c(cc1OC)CN(CC(=O)Nc1ccc(C)c(S(=O)(=O)N3CCOCC3)c1)CC2 | -8.7 | x | x | -6.1
COc1cccc(CNc2nc3ccccc3n2C)c1O | 35.4* | u | -8.8%[46.1 µM] | x
Cc1cc(C)c2c(N)c(C(=O)Nc3ccccc3F)sc2n1 | 33.7* | x | x | 41.1*
CC#CCN1C(=O)N(C)C(c2ccccc2)C(C(=O)OC)=C1C (stereo not given) | x | -3.5%[14.2 µM] | x | x
O=C(Nc1ccc(Cl)c(Cl)c1)c1ccc2c(c1)OCO2 | 41.6* | u | -27.5%[46.1 µM] | 97.8*
COc1ccc(CN2CCCN(CC(=O)Nc3cc(C)ccc3C)S2(=O)=O)cc1 | x | x | 0.0%[46.1 µM] | x
CCOC(=O)c1nn(-c2ccc(Cl)cc2C)ccc1=O | -2.8 | x | x | -8.6
CCCN1C(=O)/C(=C/c2nc3ccccc3c(=O)[nH]2)c2cc(C)ccc21 | 11.4* | -13.2% | u | 9.0
O=C(c1ccc(Oc2ccc([N+](=O)[O-])cc2Cl)cc1)N1CCCC1 | -5.0 | -14.0%[46.1 µM] | -17.1% | 2.7
S=C(NCC1CC1)N/N=C/c1ccccc1Cl | 2.7 | u | -13.4% | 25.7*
O=C(COc1ccc(Cl)cc1Cl)Nc1ccc(C(=O)Nc2ccccc2C(=O)O)cc1 | 34.9* | x | x | 45.2
Cc1cc(C(=O)NC2CC(C)(C)Cc3c2cnn3-c2ccc(F)cc2)no1 (stereo not given) | 18.2 | u | -29.9%[46.1 µM] | 36.7*
SMILES | Cycloheximide cs | Marburg entry inh | Lassa entry inh | Shiga inhibitor
CON(C)C(=O)c1nnc2c3ccccc3n(S(=O)(=O)c3ccc(C)cc3)c2n1 | x | 16.4%[14.2 µM] | x | x
O=C(NCc1nc2ccccc2[nH]1)c1cccc(S(=O)(=O)N2CCOCC2)c1 | -1.1 | 1.3% | u | -10.3
CN(C(=O)COC(=O)/C=C/c1cccc([N+](=O)[O-])c1)C1CCS(=O)(=O)C1 (stereo not given) | -2.4 | 3.55µM* | -12.5% | -5.3
COc1ccc(CNc2ncnc3c2[nH]c2ccccc23)cc1 | 0.3 | u | u | -0.2
Cc1ccc(C(=O)Nc2nc3ccc(S(C)(=O)=O)cc3s2)s1 | 69.5* | -3.4% | u | 72.4
COc1ccc(C(=O)Nc2ccc3nc(C)sc3c2)cc1OC | 31.0* | -0.8%[46.1 µM] | 21.2% | 84.0
O=C(Cn1c(=O)sc2ccccc21)NCCOc1ccccc1F | -4.0 | u | -28.0% | -34.3
CCc1ccc(N2C(=O)CC(=O)NC2=O)cc1 | -2.5 | x | x | -3.5
CC1CN(C(=O)CN(C)S(=O)(=O)c2ccc3ccccc3c2)CC(C)O1 (stereo not given) | -1.6 | x | x | -5.5
Cc1ccc(NC(=O)c2ccco2)c([N+](=O)[O-])c1 | 40.6* | u | u | 107.4*
O=C(On1c(-c2ccccc2)nc2ccccc2c1=O)c1ccco1 | 7.1 | -16.9% | u | -4.0
CCCC(=O)NC(c1cccs1)c1cc([N+](=O)[O-])c2cccnc2c1O (stereo not given) | -1.2 | u | u | 14.8
COc1ccc(-c2nnc(SCC(=O)c3ccc(O)cc3O)o2)cc1 | 7.0 | 24.6%[46.1 µM] | 28.0% | 32.9*
